Screens (PubChem BioAssay)
Shown are actives, neighbours in structure and some others; about 11% of the full set was active somewhere.
HEK293 tox: Cytotoxic Profiling in HEK 293 Cell Line of Diverse Libraries Using Quantitative High-Throughput Screening; HEK 293 viability, ATP luminescence (CellTiter-Glo), 48-72 h; Potency, µM (series often up to 115 µM), inactives show at the highest dose activity change, negative = cytotoxicity, actives largely listed as inhibitors; 94,000 compounds, 6.6% hits; also: nearly all actives have a fitted effect of over 60% in size
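ATP-coupled CellTiter-Glo luminescence served as viability read-out, recorded 10 min after reagent addition at room temperature. HEK 293 cells, 250 cells/well, had been incubated with pintool-transferred compound for 48 or 72 hr at 37 degree Celsius.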
NPR1 antag: Natriuretic polypeptide receptor (hNpr1) antagonism - Primary qHTS. Atrial natriuretic peptide receptor 1 (Homo sapiens), P16066. HEK293 hNpr1 GloSensor cGMP, ANP-stimulated luminescence. Potency, µM (series often up to 46.3 µM), inactives show at the top dose activity change, negative = inhibition, usual class: inhibitors. 76,000 compounds, 1.6% hits; calls by dose curve; also: nearly all actives have a fitted effect of over 60% in size
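Compound pre-incubated 30 min at room temperature on GloSensor-loaded HEK293 cells stably carrying hNpr1 and the pGS-40F cGMP biosensor. Stimulation uses hNppA at 0.1 nM final; luminescence is taken at baseline and 20 min post-agonist.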
Luciferase inh: Firefly luciferase inhibition profiling of diverse chemical library using quantitative high-throughput screening; Luciferin 4-monooxygenase (Photinus pyralis), P08659; purified P. pyralis luciferase, luminescence, biochemical; Potency, µM (series often up to 115 µM), hits mostly inhibitors; 76,000 compounds, 2.5% hits; AID 1347043, 2019; also: nearly all actives have a fitted effect of over 65% in size
Target sequence (P08659 whole entry, looked up): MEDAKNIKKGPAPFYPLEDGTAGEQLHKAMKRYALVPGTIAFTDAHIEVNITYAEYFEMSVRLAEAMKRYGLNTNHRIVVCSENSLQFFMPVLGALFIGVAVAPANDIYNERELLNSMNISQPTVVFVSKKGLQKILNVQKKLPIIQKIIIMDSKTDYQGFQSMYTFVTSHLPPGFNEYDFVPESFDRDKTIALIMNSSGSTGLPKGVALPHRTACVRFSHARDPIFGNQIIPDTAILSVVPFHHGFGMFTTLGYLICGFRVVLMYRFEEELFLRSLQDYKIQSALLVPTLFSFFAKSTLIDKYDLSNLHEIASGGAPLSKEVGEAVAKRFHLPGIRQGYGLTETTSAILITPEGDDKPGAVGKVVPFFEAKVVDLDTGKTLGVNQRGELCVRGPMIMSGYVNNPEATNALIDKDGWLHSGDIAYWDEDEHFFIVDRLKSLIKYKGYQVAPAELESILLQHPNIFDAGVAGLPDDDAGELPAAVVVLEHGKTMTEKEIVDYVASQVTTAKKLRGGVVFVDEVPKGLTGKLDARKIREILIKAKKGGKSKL
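Purified 10nM P. pyralis luciferase with 10uM D-luciferin and 10uM ATP in 50mM Tris acetate pH 7.5, 10mM Mg acetate, 0.01% Tween-20, 0.05% BSA. qHTS titration; luminescence read by CCD imager.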
3T3 cytotox: Cytotoxic Profiling in NIH 3T3 Cell Line of Diverse Libraries Using Quantitative High-Throughput Screening. NIH 3T3 viability, CellTiter-Glo ATP luminescence, 48-72 h. Potency, µM (top dose mostly 96.7 µM), without a hit: at the top dose activity change, negative = cytotoxicity, most hits filed as inhibitors. 94,000 compounds, 4.3% hits. AID 1345082, 2018; also: nearly all actives have a fitted effect of over 55% in size
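Luminescent ATP readout (CellTiter-Glo, 10 min RT) after 48 or 72 hr compound exposure of NIH 3T3 cells seeded at 400 cells/well in 1536-well format; quantitative HTS.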
* = called active by the depositor; i = inactive; ? = inconclusive; . = no result given; [ ] = another dose, or the depositor's remark. Unless noted, calls follow the shape of the dose curve; as a rule, active = well fitted curve in the direction sought with a large enough effect; inconclusive = small, poorly fitted or top-dose-only effect, or another doubt; inactive = no such curve, though single readings can be large; an effect the other way counts as inactive or inconclusive. % is scaled to controls: 0 for no effect and ±100 for the full control effect; potency is read from the fitted curve at half-maximal effect.

SMILES | HEK293 tox | NPR1 antag | Luciferase inh | 3T3 cytotox
Cc1ccc(-c2cn3cc(C(=O)NCc4cccc(C(F)(F)F)c4)nc3s2)cc1 | -11% | . | . | -13%
CN1CCCC1COc1ccc2c(n1)CN(Cc1ccc(F)cc1)C(=O)CO2 (stereo not given) | -16%[172 µM] | 1%[70.6 µM] | i | ?
Cc1cc(C)cc(-c2ccc(CN3CCCC3C(=O)Nc3ccccc3Cl)cc2)c1 (stereo not given) | -15% | . | . | -18%
NCc1cccc(-c2cccc(O)c2)c1 | -11%[172 µM] | . | . | -21%[138 µM]
c1cnc2nc([C@H]3CCN(C4CCCCC4)C3)[nH]c2c1 | -14%[230 µM] | 4%[70.6 µM] | 28µM* | 2%[230 µM]
COc1ccccc1-c1[nH]nc2ncc(C(=O)NCCc3ccccn3)nc12 | 63µM* | -2%[70.6 µM] | i | ?
CC1(COCC2CC2)COc2ccc(C(=O)Nc3cccc([S+](C)(=O)[O-])c3)cc2N1 (stereo not given) | 100µM* | -21%[70.6 µM] | i | ?
O=C(C1CCCN1C(=O)Nc1ccccc1)N1CCC(N2Cc3ccccc3C2=O)CC1 (stereo not given) | -6% | . | . | -17%
COc1ccccc1-c1cc2c(nc1OC)nc(CC1CC1)n2C | ? | 0%[70.6 µM] | i | ?
Cc1ccc(-c2cccc(CN)c2)c(C)c1 | 45µM* | . | . | 28µM*
Cc1noc(C)c1-c1cc2c(cc(C)n2C)c(NCc2ccncc2)n1 | ? | 5%[70.6 µM] | i | ?
COC(=O)[C@@H]1Cc2c([nH]c3ccccc23)[C@H]2C[C@H](NCCNC(C)=O)C[C@@H](c3ccccc3)N21 | 89µM* | -1% | i | ?
CCc1ccc(CNC(=O)C2CCN(C(=O)c3nnn4c3COC(c3ccc(C)cc3)C4)CC2)cc1 (stereo not given) | -16% | -13% | 40µM* | -12%
COc1ccc(F)cc1Nc1cnc2ccc(N(C)C)nn12 | 100µM* | 1%[70.6 µM] | i | ?
Cc1ccc(-c2cccc(CN3CCCC3C(=O)NC3CCCC3)c2)cc1Cl (stereo not given) | 35µM* | . | . | ?
Cn1nc(-c2ccncc2)cc1NC(=O)C1CCCC1 | -30%[172 µM] | . | . | -15%[138 µM]
C1=C(c2nc(-c3cccc4[nH]ncc34)cc3c2ccn3Cc2cccnc2)CCOC1 | 89µM* | -20%[70.6 µM] | i | ?
COc1cccc([S+](=O)([O-])NC2CCN(c3ccc4nnc(-c5ccccc5)n4n3)CC2)c1 | 25µM* | . | . | 14µM*
CCN1CCC(N2CCC3(CC2)CC(C(=O)N2CCOCC2)N(C)C3)CC1 (stereo not given) | -3% | . | . | -12%
Cc1ccc([S+](=O)([O-])NC2CCN(c3ccc4nnc(-c5ccccc5)n4n3)CC2)cc1 | 40µM* | . | . | ?
COc1ccccc1-n1c(=O)c(C(=O)N2CCN(C(=O)c3ccc(Cl)nc3)CC2)nc2cccnc21 | i | . | . | -3%
COc1cccc(-c2cn3cc(C(=O)NCc4cccnc4)nc3s2)c1 | 32µM* | . | . | ?
COC(=O)[C@H](Cc1ccc(OC)cc1)NC(=O)[C@@H]1CN(C(=O)NC(C)C)CCN1S(C)(=O)=O | 3% | -2% | i | -7%
Cc1cccc(CN2CCCC3(CCN(C(=O)CCc4ccccc4C)C3)C2)c1 (stereo not given) | 89µM* | 2% | i | ?
O=C(Nc1ccc(Cl)cc1)N1CCC(c2nn(-c3ccccn3)c(=O)[nH]2)CC1 | -3% | . | . | -18%
SMILES | HEK293 tox | NPR1 antag | Luciferase inh | 3T3 cytotox
O=C(C1CCCN1C(=O)c1cccc(Cl)c1)N1CCC(N2Cc3cccn3C2=O)CC1 (stereo not given) | -31% | . | . | ?
CC1Oc2ccc(NC(=O)c3cccs3)cc2CN(CCc2ccc(F)cc2)C1=O (stereo not given) | ? | -10% | i | -29%
CC(=O)NC1CC2(CCN(C(=O)C3CCN(C)CC3)CC2)c2ccccc21 (stereo not given) | 45µM* | . | . | 35µM*
CCc1noc(CN2CCC3(CC2)CC(=O)N(CCCc2ccccc2)C3)n1 | -23% | -12% | i | 0%
CCOC(=O)C1CCCN(C(=O)c2nc3sccn3c2-c2cccc(OC)c2)C1 (stereo not given) | -25% | . | . | -14%
Cn1ncc2c(C(=O)NCc3cccc(Cl)c3)cc(-c3ccc(Cl)cc3Cl)nc21 | -7% | . | . | -22%
O=C(Nc1ccc(Oc2cccnc2)cc1)C1CCN(CCCc2ccccc2)CC1 | 25µM* | -12% | i | ?
COc1cccc(-c2nccc3c(=O)cc(N4CCOCC4)oc23)c1 | ? | 9%[70.6 µM] | i | 20µM*
CCN1CCN(C(=O)c2nc3sccn3c2-c2ccc(C)cc2)CC1 | 2% | . | . | -10%
Cn1cnnc1CC1CCN(C(=O)CCc2ccccc2)CC1 | -6% | . | . | -20%
Cc1ccccc1Nc1cc2c(nc1-c1ccccc1)nc(C(=O)NCCN(C)C)n2C | 40µM* | 2%[70.6 µM] | i | 32µM*
O=C(NCCCc1ccccc1)C1CCCN(Cc2cccc(-c3ccsc3)c2)C1 (stereo not given) | 40µM* | . | . | 35µM*
O=C(CCc1nc(-c2ccccc2)no1)NC1CCCN(CCCc2ccccc2)C1 (stereo not given) | 45µM* | -9% | i | ?
O=C(c1ccc(C(F)(F)F)cc1)N1CCCN(c2ccc3nnc(C4CC4)n3n2)CC1 | -7% | . | . | -30%
COc1cccc(CC(=O)N2CCCC(c3nc(-c4ccccc4)no3)CCNC(=O)CC2)c1 (stereo not given) | i | -11% | ? | -30%
Cc1nn(-c2ccc(C(F)(F)F)cc2)c(C)c1[C@@H]1C=C[C@@H](NC(=O)COc2ccccc2)C1 | ? | -24% | i | ?
COC1CCN(c2cc(-c3ccccn3)nc3c(C)noc23)CC1 | 63µM* | -1%[70.6 µM] | i | ?
CCOC(=O)C1CCN(C(=O)c2nc3sccn3c2-c2cccc(C#N)c2)CC1 | -17% | . | . | -29%
CN1CCCC1c1nc(C2CN(C(=O)CCc3nc4ccccc4s3)C2)no1 (stereo not given) | ? | -3% | i | -11%
Nc1cccn2nc(-c3ccccc3)nc12 | -18% | -15% | 16µM* | ?
CN(C)C(=O)c1ccc(-c2cc3c(cn2)CN(CCc2ccccc2)CCN3)cc1 | ? | -14%[70.6 µM] | i | ?
CNC(=O)c1cc(C2CC2)nc2onc(C3CCN(C(=O)N(C)C)CC3)c12 | -5%[172 µM] | . | . | 5%[138 µM]
COc1cccc(CN2C(=O)OC3(CCN(C(=O)Cc4ccccn4)CC3)C2(C)c2cccnc2)c1 (stereo not given) | i | 9% | i | 35µM*
Cc1nn(-c2ccc(C(F)(F)F)cc2)c(C)c1[C@@H]1C=C[C@@H](NC(=O)CC(C)(C)CC(=O)O)C1 | -20% | 1% | i | ?
